“And” between values parts separate entries of the source, which are not always exact repeats. Equal values may be shown once. Some compounds were tested as several samples or in several runs, with calls that do not always agree. The source made the active and inactive calls.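 The calls were made as follows, unless noted: active = z-score of at least 1.8 in each of two replicates, scored against plate mean and spread of sample wells; inactive = the rest.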
Legend:
[1] = suppressors of polyQ aggregation in yeast, 75Q-TubU reporter (AID 1593); settings: Yeast 75Q polyglutamine aggregation reporter
[2] = inhibitors of mitochondrial cytochrome c release, biochemical, purified mitochondria (AID 1603); settings: stronger effect = lower value;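 also: mouse liver mitochondria challenged with calcium chloride; signal normalized to the plate average as 100%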
[3] = inhibitors of polyQ protein aggregation (AID 1604); settings: polyglutamine-induced protein aggregation inhibition assay; stronger effect = higher value; tested at 2.5 µM
[4] = stimulators of nuclear beta-catenin in C2C12, primary screen, imaging, WNT3A-conditioned medium, mouse C2C12, NPC library (AID 1117326; in the data active = nuclear beta-catenin stimulation mostly above about 4.2%, no sharp cut-off; inactive = mostly below about 10%); settings: stronger effect = higher value
[5] = stimulators of insulin release from INS-1E, primary screen, cell-based, 5 mM glucose, NPC library (AID 1117329;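 active = compound raises insulin release from rat beta cells at 5 mM glucose, no numeric limit stated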); settings: rat INS-1E insulin secretion, at 10 µM, stronger effect = higher value
[6] = growth inhibition of GSK3B-pretreated HCT116 cells – cell-based, CellTiter-Glo, 0.2 to 20 µM (AID 1117336;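 active = compounds lowering colon cancer cell viability after pretreatment blocking the GSK3B kinase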); settings: HCT116 viability after GSK3B inhibitor, at 20 µM, stronger effect = higher value
[7] = inhibition of endothelial tube formation, primary screen, imaging, VEGF stimulated, CD31 staining, tube area, NPC library (AID 1117340;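 active = compound that reduces growth-factor-driven endothelial tube area in a mixed cell culture, no cutoff stated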); settings: VEGF-stimulated ADSC/ECFC co-culture, at 10 µM, stronger effect = higher value
[8] = glucagon-like peptide 1 release enhancers, primary assay, NCI-H716 cell line, NPC library (AID 1117341;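 active = compound raises GLP1 secretion from the human gut endocrine cells, with no numeric limit stated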); settings: NCI-H716 cells, at 10 µM, stronger effect = higher value
[9] = HCT116 colon cancer cell growth inhibition, primary screen, CellTiter-Glo luminescence, NPC library (AID 1117342;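 active = compounds that lower survival of HCT116 colon cancer cells in the luminescence readout, no numeric limit stated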); settings: at 20 µM (top of the series)
[10] = CellTiter-Glo luminescent readout of SW480 viability loss, NPC library primary (AID 1117343;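 active = compounds that lower viability of the colon cancer cells in the luminescence readout, with no numeric limit stated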); settings: CellTiter-Glo luminescence; at 20 µM (top of the series)
[11] = decreased DLD-1 cellular survival, CellTiter-Glo luminescent readout, NPC compound collection, primary HTS (AID 1117346;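 active = compounds that lower survival of DLD-1 colon cancer cells in the luminescence readout, no cutoff given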); settings: DLD-1 viability, CellTiter-Glo luminescence; at 20 µM (top of the series)
[12] = biological target: 6-phosphogluconate dehydrogenase, decarboxylating (Homo sapiens) (UniProt P52209); assay: 6PGD enzyme inhibitors, primary screen, biochemical, human, recombinant enzyme, NADPH absorbance (AID 1159550;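 active = at least 20% inhibition of 6-phosphogluconate dehydrogenase activity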); settings: recombinant 6PGD, NADPH absorbance 341 nm; at 10 µM; stronger effect = higher value
Chain of 6-phosphogluconate dehydrogenase, decarboxylating (Homo sapiens) (P52209 whole entry, looked up): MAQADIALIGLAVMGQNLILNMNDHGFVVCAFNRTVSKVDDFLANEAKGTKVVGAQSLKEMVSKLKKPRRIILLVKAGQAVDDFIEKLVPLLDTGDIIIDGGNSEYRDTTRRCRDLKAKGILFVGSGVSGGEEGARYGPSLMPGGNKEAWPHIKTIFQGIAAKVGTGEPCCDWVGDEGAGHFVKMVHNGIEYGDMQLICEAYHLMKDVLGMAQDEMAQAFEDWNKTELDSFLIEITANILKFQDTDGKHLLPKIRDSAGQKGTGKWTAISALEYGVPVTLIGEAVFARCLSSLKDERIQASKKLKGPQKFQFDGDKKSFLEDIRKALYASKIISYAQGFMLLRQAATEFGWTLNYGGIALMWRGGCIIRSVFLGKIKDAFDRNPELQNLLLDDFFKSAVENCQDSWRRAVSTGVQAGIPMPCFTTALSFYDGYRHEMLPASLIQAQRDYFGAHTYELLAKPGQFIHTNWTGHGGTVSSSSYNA

[13] = differential killing of epithelial or mesenchymal cells, primary screen, imaging, PC-3E GFP, TEM4-18 mCherry, co-culture (AID 1345086;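 active = compounds killing one labelled cell type while sparing the other, by normalised counts and ratio limits, not self-fluorescent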;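 as to all read-outs here: cells exposed to compound for 72 h before imaging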;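 as to red/green cell ratio (normalised): normalised mesenchymal count divided by normalised epithelial count so high means epithelial killing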); settings: imaging cell counts, at 1 µM; for red/green cell ratio (normalised): actives lie on both sides
[14] = system: Aerobactin synthetase IucA (Klebsiella pneumoniae hvKP1); assay: Biochemical IucA enzyme inhibition primary screen of the Spectrum library (AID 1346200; call rule not given here;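 also: 100% = wells without compound and 0% = wells lacking enzyme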); settings: malachite green pyrophosphate, A620, at 8 µM, stronger effect = lower value
[15] = sensitizers of A549 cells to miR-34 induction, primary screen, imaging, A549 dox-inducible miR-34, nuclei and caspase counts (AID 1347080;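 active = compounds whose cell count with miR-34 switched on is under 0.7 times the count with it off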); settings: A549 miR-34 inducible, Hoechst nuclei count, 48 h
[16] = biological target: Mitogen-activated protein kinase 7 (Homo sapiens) (UniProt Q13164); assay: ERK5 transactivation activators in reporter cells, primary screen, cell-based, HTS (AID 1508626;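 active = luciferase signal above three times the same-plate solvent-only control wells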;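 also: luciferase driven by Gal4-ERK5 fusion binding five Gal4 sites before minimal TATA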); settings: HeLa Gal4-ERK5 transactivation, 18 h, at 5 µM, stronger effect = higher value
Chain of Mitogen-activated protein kinase 7 (Homo sapiens) (Q13164 whole entry, looked up, the tested form may be a part): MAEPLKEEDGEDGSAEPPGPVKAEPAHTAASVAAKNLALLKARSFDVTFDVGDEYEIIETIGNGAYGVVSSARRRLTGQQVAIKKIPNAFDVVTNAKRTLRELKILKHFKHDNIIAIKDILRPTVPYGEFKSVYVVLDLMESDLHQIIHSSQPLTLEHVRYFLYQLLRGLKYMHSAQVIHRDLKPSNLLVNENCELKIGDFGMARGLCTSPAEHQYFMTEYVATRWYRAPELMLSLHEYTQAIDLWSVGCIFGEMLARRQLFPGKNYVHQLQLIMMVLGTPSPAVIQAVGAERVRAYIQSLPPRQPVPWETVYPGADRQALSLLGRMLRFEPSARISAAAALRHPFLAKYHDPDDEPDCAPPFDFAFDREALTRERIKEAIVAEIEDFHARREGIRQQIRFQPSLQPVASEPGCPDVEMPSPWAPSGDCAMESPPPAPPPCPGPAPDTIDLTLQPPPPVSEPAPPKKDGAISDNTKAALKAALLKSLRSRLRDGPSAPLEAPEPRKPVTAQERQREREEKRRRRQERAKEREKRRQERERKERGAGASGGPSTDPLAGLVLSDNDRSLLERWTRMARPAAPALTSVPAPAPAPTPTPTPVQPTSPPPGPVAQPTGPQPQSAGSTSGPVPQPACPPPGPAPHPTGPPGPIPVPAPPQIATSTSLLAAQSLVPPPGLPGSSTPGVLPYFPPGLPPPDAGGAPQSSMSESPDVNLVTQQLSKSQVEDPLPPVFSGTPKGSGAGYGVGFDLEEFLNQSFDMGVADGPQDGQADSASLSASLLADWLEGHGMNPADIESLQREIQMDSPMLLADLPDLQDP

[17] = viability rescue of complex I mutant cybrids, primary screen, cell-based, galactose medium, ATP luminescence (AID 1645843); settings: complex I mutant cybrid cells, 72 h, stronger effect = higher value;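 also: positive z means more ATP and so rescue of galactose-driven cybrid death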
[18] = survival rescue of mitochondrial mutant cells in low glucose, primary screen, MELAS cybrids, Rieske KO mouse fibroblasts, CellTiter-Glo (AID 1508586;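 active = mean z-score across replicates of 1.96 or higher in either the MELAS or the Rieske mutant cell line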;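 also: z relative to plate mean and SD of compound and empty wells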)
[19] = biological target: NAD(+) hydrolase SARM1 (Homo sapiens) (UniProt Q6SZW1); assay: SARM1 TIR NADase inhibitors, cell lysate, NAD-Glo luminescence (AID 1508614;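 active = compound whose remaining NAD level is above about 45 nM, limit read from the data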;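 also: higher remaining NAD means stronger inhibition of SARM1 NADase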); settings: SAM-TIR HEK293T lysate NADase, at 1 µM, stronger effect = higher value
Chain of NAD(+) hydrolase SARM1 (Homo sapiens) (Q6SZW1 whole entry, looked up): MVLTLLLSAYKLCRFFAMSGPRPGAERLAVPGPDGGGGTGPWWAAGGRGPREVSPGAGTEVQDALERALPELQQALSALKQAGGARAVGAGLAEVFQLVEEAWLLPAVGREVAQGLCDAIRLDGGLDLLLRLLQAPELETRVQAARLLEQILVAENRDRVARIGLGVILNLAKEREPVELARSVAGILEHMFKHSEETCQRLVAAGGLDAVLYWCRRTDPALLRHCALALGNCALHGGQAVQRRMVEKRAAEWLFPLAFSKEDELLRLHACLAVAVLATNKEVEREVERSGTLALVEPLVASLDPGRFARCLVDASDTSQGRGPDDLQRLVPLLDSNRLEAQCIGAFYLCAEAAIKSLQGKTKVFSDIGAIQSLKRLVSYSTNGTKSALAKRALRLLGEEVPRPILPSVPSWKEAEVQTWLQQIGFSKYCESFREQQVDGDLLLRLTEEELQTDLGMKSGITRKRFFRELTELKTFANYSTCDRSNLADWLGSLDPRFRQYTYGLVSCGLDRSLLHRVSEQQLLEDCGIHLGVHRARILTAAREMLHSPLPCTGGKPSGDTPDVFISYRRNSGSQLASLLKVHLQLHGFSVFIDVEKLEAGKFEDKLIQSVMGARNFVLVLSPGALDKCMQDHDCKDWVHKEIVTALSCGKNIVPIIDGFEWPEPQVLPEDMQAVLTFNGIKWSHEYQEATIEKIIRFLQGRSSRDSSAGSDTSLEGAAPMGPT

[20] = liver-stage malaria parasite growth inhibition, primary screen, cell-based, HepG2, luciferase luminescence, HepG2 viability (AID 624349; in the data active = parasite load remaining mostly below about 12%, no sharp cut-off; inactive = mostly above about 10%;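 also: 100% = mean of DMSO negative control wells on the same plate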); settings: P. berghei liver stage in HepG2, luciferase luminescence, concentration not given here; parasite load remaining: stronger effect = lower value; viability: measured here: HepG2 viability without parasites
[21] = measured here: epithelial PC-3E GFP cell survival
[22] = measured here: mesenchymal TEM4-18 mCherry cell survival
[23] = measured here: relative caspase fold change +Dox/-Dox
[24] = measured here: total cells with miR-34 induction, stronger effect = lower value
[25] = measured here: total cells without miR-34 induction
[26] = MELAS cybrid survival, CellTiter-Glo 48 h, stronger effect = higher value
[27] = Rieske KO mouse fibroblast survival, CellTiter-Glo 72 h

NCCc1ccc(O)cc1
score [1]: 1.21 | cytochrome c release ratio [2]: 0.71 | inhibition of aggregation [3]: 39.2% | nuclear beta-catenin stimulation ([4]; at 10 µM): -0.5% (inactive) | nuclear beta-catenin stimulation ([4]; stimulation, at 2 µM): 1.3% | insulin secretion stimulation [5]: 1.8% (inactive) | viability decrease [6]: 4.6% (inactive) | tube area decrease [7]: -10% (inactive) | GLP1 secretion stimulation [8]: -1.8% (inactive) | inhibition of viability [9]: 9.07% (inactive) | viability decrease (inhibition) [10]: 5.3% (inactive) | viability decrease (inhibition) [11]: -2.9% (inactive) | inhibition [12]: -11.3% (inactive) | red/green cell ratio (normalised) [13]: 0.8 (inactive) | normalised cell number [13, 21]: 1.04 | normalised cell number [13, 22]: 0.83 | activity remaining [14]: 108% (inactive) | fold change ([15]; stronger effect = lower value, cell number ratio, induced over uninduced): 0.965 (inactive) | fold change [15, 23]: 1.32 | cell count [15, 24]: 10000 | cell count [15, 25]: 10400 | luciferase signal [16]: 52 AU (inactive) | z-score [17]: 0.68 (inactive)

CCC1(c2ccc(N)cc2)CCC(=O)NC1=O (stereo not given)
score [1]: 1.07 | cytochrome c release ratio [2]: 0.66 | inhibition of aggregation [3]: -9.29% | nuclear beta-catenin stimulation ([4]; at 10 µM): -0.3% (inactive) | nuclear beta-catenin stimulation ([4]; stimulation, at 2 µM): -0.3% | insulin secretion stimulation [5]: -2.7% (inactive) | viability decrease [6]: -4.4% (inactive) | tube area decrease [7]: 14.2% (inactive) | GLP1 secretion stimulation [8]: 4.2% (inactive) | inhibition of viability [9]: -0.6% (inactive) | viability decrease (inhibition) [10]: 45.3% (inactive) | viability decrease (inhibition) [11]: 10% (inactive) | inhibition [12]: 13.3% (inactive) | red/green cell ratio (normalised) [13]: 0.89 (inactive) | normalised cell number [13, 21]: 1.36 | normalised cell number [13, 22]: 1.2 | activity remaining [14]: 112% (inactive) | z-score [18, 26]: -0.397 (inactive) and 0.19 (inactive) and 0.162 (inactive) | z-score [18, 27]: -0.0248 and -0.0255 and -0.773 | remaining NAD [19]: 10 nM (inactive) | luciferase signal [16]: 56 AU (inactive) | z-score [17]: 0.24 (inactive) and 0.82 (inactive) and 0.775 (inactive)

CC(C)=C[C@@H]1[C@@H](C(=O)OCc2coc(Cc3ccccc3)c2)C1(C)C
nuclear beta-catenin stimulation ([4]; at 10 µM): 0.3% (inactive) | nuclear beta-catenin stimulation ([4]; stimulation, at 2 µM): 0.4% | insulin secretion stimulation [5]: -3.4% (inactive) | viability decrease [6]: 14.7% (inactive) | tube area decrease [7]: 12.6% (inactive) | GLP1 secretion stimulation [8]: -0.4% (inactive) | inhibition of viability [9]: 12.9% (inactive) | viability decrease (inhibition) [10]: 87.8% (active) | viability decrease (inhibition) [11]: 23.4% (inactive)

NCC(O)c1ccc(O)cc1 (stereo not given)
score [1]: 1.11 | cytochrome c release ratio [2]: 0.99 | inhibition of aggregation [3]: 55.6% | parasite load remaining [20]: 79.5% (inactive) and 84.6% (inactive) | viability [20]: 96% and 67.9% | nuclear beta-catenin stimulation ([4]; at 10 µM): -0.4% (inactive) | nuclear beta-catenin stimulation ([4]; stimulation, at 2 µM): 0.8% | insulin secretion stimulation [5]: -2.1% (inactive) | viability decrease [6]: -4.35% (inactive) | tube area decrease [7]: -17.5% (inactive) | GLP1 secretion stimulation [8]: 1.6% (inactive) | inhibition of viability [9]: -5% (inactive) | viability decrease (inhibition) [10]: 18.2% (inactive) | viability decrease (inhibition) [11]: 1.65% (inactive) | inhibition [12]: 8.94% (inactive) | red/green cell ratio (normalised) [13]: 1 (inactive) | normalised cell number [13, 21]: 0.98 | normalised cell number [13, 22]: 0.97 | activity remaining [14]: 125% (inactive) | z-score [18, 26]: -0.301 (inactive) and 0.485 (inactive) | z-score [18, 27]: -0.195 and -0.00807 | remaining NAD [19]: 10 nM (inactive) | luciferase signal [16]: 80 AU (inactive) | z-score [17]: 0.63 (inactive) and -0.045 (inactive)

COC1CC(=C(c2cccs2)c2cccs2)C[N+](C)(C)C1 (stereo not given)
nuclear beta-catenin stimulation ([4]; at 10 µM): -1.6% (inactive) | nuclear beta-catenin stimulation ([4]; stimulation, at 2 µM): 1.1% | insulin secretion stimulation [5]: 0.1% (inactive) | viability decrease [6]: -13.9% (inactive) | tube area decrease [7]: 10.1% (inactive) | GLP1 secretion stimulation [8]: -0.6% (inactive) | inhibition of viability [9]: 8.3% (inactive) | viability decrease (inhibition) [10]: -2.9% (inactive) | viability decrease (inhibition) [11]: -0.4% (inactive)

COc1ccc(C(CN(C)C)C2(O)CCCCC2)cc1 (stereo not given)
nuclear beta-catenin stimulation ([4]; at 10 µM): 3.1% (inactive) | nuclear beta-catenin stimulation ([4]; stimulation, at 2 µM): 1.4% | insulin secretion stimulation [5]: 2.1% (inactive) | viability decrease [6]: -40% (inactive) | tube area decrease [7]: 1.5% (inactive) | GLP1 secretion stimulation [8]: 4.1% (inactive) | inhibition of viability [9]: -3.77% (inactive) | viability decrease (inhibition) [10]: -4% (inactive) | viability decrease (inhibition) [11]: -3.8% (inactive) | inhibition [12]: -0.228% (inactive) | red/green cell ratio (normalised) ([13]; counts scaled to control wells, 1 = unselective): 1.25 (inactive) | normalised cell number [13, 21]: 1.01 | normalised cell number [13, 22]: 1.26 | activity remaining [14]: 123% (inactive) | z-score [18, 26]: 2.81 (active) and 0.624 (inactive) and -0.216 (inactive) | z-score [18, 27]: -2.19 and 0.0731 and -0.394 | remaining NAD [19]: 10 nM (inactive) | luciferase signal [16]: 48 AU (inactive) | z-score [17]: -0.07 (inactive) and 0.705 (inactive) and 0.625 (inactive)

CN(C)[C@@H]1C(=O)C(C(N)=O)=C(O)[C@@]2(O)C(=O)C3=C(O)c4c(O)cccc4[C@@](C)(O)[C@H]3[C@H](O)[C@@H]12
score [1]: 0.9 | cytochrome c release ratio [2]: 0.99 | inhibition of aggregation [3]: 39.4% | nuclear beta-catenin stimulation ([4]; at 10 µM): -2.3% (inactive) | nuclear beta-catenin stimulation ([4]; stimulation, at 2 µM): 0.1% | insulin secretion stimulation [5]: 1.4% (inactive) | viability decrease [6]: 38.4% (inactive) | tube area decrease [7]: 11.7% (inactive) | GLP1 secretion stimulation [8]: -2.9% (inactive) | inhibition of viability [9]: 31.6% (inactive) | viability decrease (inhibition) [10]: 62.8% (active) | viability decrease (inhibition) [11]: 14.3% (inactive) | inhibition [12]: -7.39% (inactive) | red/green cell ratio (normalised) [13]: 0.97 (inactive) | normalised cell number [13, 21]: 1.02 | normalised cell number [13, 22]: 0.99 | activity remaining [14]: 109% (inactive) | fold change ([15]; stronger effect = lower value): 0.977 (inactive) and 0.919 (inactive) and 0.901 (inactive) | fold change [15, 23]: 0.839 and 0.936 and 1.89 | cell count [15, 24]: 8720 and 8430 and 10800 | cell count [15, 25]: 8930 and 9170 and 12000 | z-score [18, 26]: -3.76 (inactive) | z-score [18, 27]: -2.32 | remaining NAD [19]: 10 nM (inactive) | luciferase signal [16]: 92 AU (inactive) | z-score [17]: -1.4 (inactive)

N[C@@H](Cc1ccc(N(CCCl)CCCl)cc1)C(=O)O
score [1]: 1.14 | cytochrome c release ratio [2]: 0.77 | inhibition of aggregation [3]: 49.4% | parasite load remaining [20]: 85.5% (inactive) and 46.9% (inactive) | viability [20]: 102% and 79% | nuclear beta-catenin stimulation ([4]; at 10 µM): 5.3% (inactive) | nuclear beta-catenin stimulation ([4]; stimulation, at 2 µM): -1.1% | insulin secretion stimulation [5]: -2.1% (inactive) | viability decrease [6]: 57.9% (active) | tube area decrease [7]: 89.6% (active) | GLP1 secretion stimulation [8]: 0.9% (inactive) | inhibition of viability [9]: 11.2% (inactive) | viability decrease (inhibition) [10]: 8.5% (inactive) | viability decrease (inhibition) [11]: 8.7% (inactive) | inhibition [12]: -5.9% (inactive) | red/green cell ratio (normalised) [13]: 0.83 (inactive) | normalised cell number [13, 21]: 0.94 | normalised cell number [13, 22]: 0.77 | activity remaining [14]: 104% (inactive) | fold change ([15]; stronger effect = lower value): 0.909 (inactive) and 0.963 (inactive) | fold change [15, 23]: 1.01 and 1.57 | cell count [15, 24]: 3400 and 2500 | cell count [15, 25]: 3740 and 2600 | z-score [18, 26]: 0.0989 (inactive) | z-score [18, 27]: -1.05 | remaining NAD [19]: 10 nM (inactive) | luciferase signal [16]: 40 AU (inactive) | z-score [17]: -1.76 (inactive)
